High-throughput results: PubChem BioAssay, several laboratories
Most compounds without a hit are left out; they make up all but 2.2% or so of the library.
Ba/F3 V617F tox – reduced viability of JAK2V617F-dependent Ba/F3 cells, primary screen, JAK2V617F inhibitor project, cell-based, Ba/F3 EpoR-JAK2V617F, luminescence; inhibition, % at 5.6 µM; AID 1446, 2008; ATP luminescence; 1.1% of 220,000 active;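 active = inhibition above the campaign mean plus 3 SD over all tested compounds, cut at about 24% in these data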;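 note: cytokine-independent growth of Ba/F3 cells driven by EpoR plus mutant JAK2; 0% = DMSO-treated cells and 100% = JAK inhibitor I control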
IEC-6 tox – cytotoxicity in IEC-6 intestinal epithelial cells, primary screen, cytotoxicity control for KLF5 inhibitor project, cell-based, luminescence. 0.78% of 290,000 active. inhibition, % at 5 µM. IEC-6 cytotoxicity, luminescence viability; in the data active = inhibition above about 22%;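 note: 0% = plate median of test compound wells and 100% = cytotoxic reference compound wells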
BaF3 parental – parental Ba/F3 cell viability inhibition, counter-screen for JAK2V617F inhibitor project, murine pro-B, CellTiter-Glo luminescence | AID 1486, 2009 | 1.1% of 220,000 active | CellTiter-Glo ATP luminescence | inhibition, % at 5.6 µM;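 active = inhibition above a per-campaign cutoff, the mean inhibition of all tested compounds plus 3 SD, cut at about 27% in these data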;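 note: 0% = DMSO wells and 100% = JAK Inhibitor I control wells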
KLF5 inh – KLF5 expression inhibitors, primary screen, DLD-1 cells, luminescence; AID 1700, 2009; 0.23% of 290,000 active; inhibition, % at 5 µM; DLD-1 KLF5 promoter-luciferase reporter;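 active = inhibition above a per-plate limit of that plate's mean compound inhibition plus 3 SD, cut at about 60% in these data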;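 note: 0% = DMSO wells and 100% = LY294002 at 200 µM; higher means less KLF5 promoter-driven luciferase light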
APP 5UTR inh – inhibitors of APP translation via 5'UTR reporter, primary screen, APP 5'UTR luciferase, SH-SY5Y cells. SH-SY5Y APP 5'UTR-luciferase reporter, luminescence. inhibition, % at 2 µM. 0.82% of 190,000 active. AID 1285, 2008;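 active = inhibition above a set limit, derived from the sample mean plus 3 SD, cut at about 45% in these data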
aSyn UTR inh – MLPCN primary screen, SNCA 5' untranslated region; alpha-synuclein 5'UTR reporter, inhibitor activity; inhibition, % (tested at 7.5 µM); 0.82% of 300,000 active; AID 1813, 2009; in the data active = inhibition above about 60%;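 note: H4 neuroglioblastoma cells stably carrying SNCA 5'UTR luciferase fusion; 0% = DMSO wells and 100% = positive control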
Numbers without * were called inactive; x = no result shown.

SMILES	Ba/F3 V617F tox	IEC-6 tox	BaF3 parental	KLF5 inh	APP 5UTR inh	aSyn UTR inh
C=CCOc1ccccc1CN(CCc1ccccc1)C(=O)c1cccc(S(C)(=O)=O)c1	x	0	x	-8	x	12
COP(=O)(OC)c1nc(-c2cccc3ccccc23)oc1N1CCOCC1	-1	5	28*	-23	-28	15
O=C(CSCc1ccc([N+](=O)[O-])cc1)N/N=C/c1ccncc1	2	-2	84*	-27	-8	-5
CCc1cccc(NS(=O)(=O)c2c(C)nc3sc(CC)nn3c2=O)c1	x	-2	x	-1	x	x
O=C1CC(c2cc(Br)ccc2F)c2cc3c(cc2N1)CCC3 (stereo not given)	-4	-6	4	0	41	65*
COc1ccccc1Oc1cc(-n2nc(C)cc2C)ncn1	7	-2	11	-12	-18	11
COc1ccc(OC)c(Nc2nc(N)c([N+](=O)[O-])c(NC3CCCCC3)n2)c1	x	-1	x	-6	x	27
COc1ccc(/C=C2\SC(=S)N(CCCC(=O)Nc3ccc(O)cc3)C2=O)cc1	-3	-1	-1	27	x	78*
CC(=O)Nc1nc2ccccc2n1CCOc1ccccc1Cl	0	16	5	-9	-29	73*
CC1N(C(=O)N2CCOCC2)CCN1S(=O)(=O)c1ccc(Cl)cc1 (stereo not given)	x	-3	x	-13	x	-3
C[C@H]1O[C@H](O[C@H]2[C@H](O)[C@@H](O)[C@@H](O[C@H]3[C@H](O)[C@@H](O)C(O)O[C@@H]3CO)O[C@@H]2CO)[C@H](O)[C@@H](O)[C@@H]1N[C@H]1C=C(CO)[C@@H](O)[C@H](O)[C@H]1O (stereo not given in full)	24*	34*	-7	10	x	-9
Cc1cccnc1NC(=O)CCNC(=O)c1ccccc1Cl	x	0	x	-36	x	-6
CCOC(=O)C1CCCN(S(=O)(=O)c2ccc(S(=O)(=O)N(CC)CC)cc2)C1 (stereo not given)	52*	6	69*	0	23	-38
CC1CCCCN1S(=O)(=O)c1ccc(C(=O)Nc2nnc(-c3ccccc3Cl)o2)cc1 (stereo not given)	2	0	5	-19	16	48
CCOc1ccc(N=c2cc(-c3ccc(OC)cc3)oc3ccccc23)cc1	5	1	71*	-28	4	1
Oc1cccc(/C=N/NC(=S)NCCN2CCOCC2)c1O	0	-3	0	-26	3	-7
CCCOc1ccccc1C1CC(=O)NC(C)=C1C(=O)OCC(C)C (stereo not given)	2	3	4	-15	-11	16
Cc1c(C(=O)NC2CCC(C)CC2)oc2ccccc12 (stereo not given)	x	2	x	-102	x	-143
Cc1ccc(-n2nc3c(=O)n(CCCC(=O)NCc4ccc(Cl)cc4)nc(C)c3c2C)cc1	x	5	x	1	x	62*
O=C(O)c1cccc(COc2ccc(CO)cc2Cl)c1	x	x	x	x	x	105*
Cc1cc(NC(=O)c2ccc3c(c2)OCCO3)no1	-2	-3	2	-104	-106	62*
Cc1cc(C)c2nc3sc(C(=O)N4CCOCC4)c(N)c3cc2c1	-5	3	-2	-15	x	88*
CC(C)N1CCc2c(sc(N)c2C#N)C1	x	x	x	x	x	-3
Cn1c(-c2ccc3ccccc3n2)[n+](C)c2ccccc21	89*	4	63*	8	x	-65
COc1ccc(C(=O)Nn2c(SCC(=O)NC3CCCCC3)nc3ccccc3c2=O)cc1	-1	-1	6	13	-110	5
SMILES	Ba/F3 V617F tox	IEC-6 tox	BaF3 parental	KLF5 inh	APP 5UTR inh	aSyn UTR inh
O=C(Nc1nnc(-c2ccc(Cl)cc2)o1)C1CCCCC1	x	x	x	x	x	-80
O=C(c1cc(-c2ccccc2)nc2ccccc12)N1CCc2ccccc2C1	-3	-4	1	-24	-16	-1
CN1CCc2c(sc3nc(SCC(=O)N4CCOCC4)n(-c4ccc(Cl)cc4)c(=O)c23)C1	x	-4	x	-32	x	-5
Cc1ccc(NC(=O)Nc2ccnc(-c3cccnc3)n2)cc1	3	-3	2	-33	83*	110*
O=C(NCCCn1ccnc1)c1ccc(C(F)(F)F)cc1	x	-9	x	-5	x	-6
Cc1noc(C)c1C1(O)CCCCCCCCCCC1	36*	1	55*	-11	-10	1
Cc1csc(SCC(=O)c2cc(C)n(Cc3cccs3)c2C)n1	-5	0	2	-33	-120	73*
CCC(C)Nc1nc(-c2ccccn2)nc2ccccc12 (stereo not given)	x	7	x	-7	x	69*
CCC(=O)NC(NC(=S)Nc1cccc2cccnc12)C(Cl)(Cl)Cl (stereo not given)	-1	4	6	-33	-10	4
Cc1cc(C)c2c(=O)[nH]c(SCC(=O)N3CCCCC3)nc2n1	37*	5	37*	7	25	-10
O=C(/C=C/c1cccc([N+](=O)[O-])c1)n1cnc2ccccc21	-1	2	1	-15	51*	-41
Cc1ccc(CNC(=O)c2cc3c(=O)n4ccccc4nc3n(Cc3ccco3)c2=N)cc1	x	x	x	x	x	-12
CCOC(=O)C1(Cc2cccc(Cl)c2)CCCN(C(=O)c2cc(C(C)C)nn2C)C1 (stereo not given)	x	-2	x	-23	x	-17
CCC(=O)NC(c1cccs1)c1cc(Cl)c2cccnc2c1O (stereo not given)	4	14	4	7	61*	86*
CCOc1cc(C2C(C#N)=C(N)OC(C)=C2C(C)=O)c(Br)c(Br)c1OC(C)C (stereo not given)	0	4	5	15	66*	21
CC(=O)Nc1ccc(OCc2cccc3ccccc23)cc1	x	9	x	9	x	92*
COc1ccc(N(C(=O)c2snc(C(N)=O)c2N)C(C(=O)NCC2CCCO2)c2ccc(C)o2)cc1OC (stereo not given)	x	-2	x	-12	x	-22
CN(C)c1ccc(/C=N/Nc2nc3ccccc3o2)cc1	x	0	x	43	x	67*
Cc1cc(C(=O)N/N=C2\CCCc3ccccc32)c(C)o1	0	8	7	-18	68*	-126
CCCCCCCC1CC(CSc2ncn[nH]2)OC1=O (stereo not given)	-1	5	0	-21	49*	19
CCOc1ccc(C(=O)Nc2cccc3cccnc23)cc1	x	-7	x	-40	x	-19
CCN(CC)CCOC(=O)c1ccc(NC(=O)c2ccc(Cl)c(S(=O)(=O)N3CCCCCC3)c2)cc1	0	-3	9	19	-3	-19
O=C(NCCC1CCCCN1S(=O)(=O)c1cccs1)C(=O)Nc1cccc(F)c1 (stereo not given)	x	x	x	x	x	-21
C=CCOC(=O)c1[nH]c2c(c1C)C(=O)CC(c1cc(OC)c(OC)c(OC)c1)C2 (stereo not given)	41*	5	44*	9	-12	-13
CN1/C(=C\C=C(/C#N)C(=O)Nc2ccccc2F)C(C)(C)c2ccccc21	-1	1	7	-39	-18	25
COc1cccc(C(=O)Nc2nc3ccccc3[nH]2)c1	3	5	8	33	-150	63*
CCN(CC)S(=O)(=O)c1ccc(N/N=C/c2cccnc2)nc1	-3	2	-2	-5	x	8
O=C(Nc1ccccc1Oc1cccnc1)C1CCCN(Cc2ccc(F)cc2)C1 (stereo not given)	x	2	x	-21	x	8
